Measured values from publication PMC8159961, “Exploring protein hotspots by optimized fragment pharmacophores” (Nature Communications, 2021).
Unmarked numbers belong to inactive results. No rule for the calls is given here.

Columns and labels:
Assay in all cases: primary screen, binary call; higher = more effect of the substance
[1] = target: Factor Xa (bovine, UniProt P00743); set-up: screenings were carried out in duplicate in one independent experiment; settings: 200 µM
Experimental: Protease inhibitory assays were performed in transparent microtiter plates in a final volume of 200 µL with the use of chromogenic substrates. The reaction rates in the absence and in the presence of the inhibitor were measured; screenings were carried out in duplicate in one independent experiment and Ki values were determined in triplicate in two independent experiments.

[2] = target: 5-HT6 receptor (human, UniProt P50406); set-up: hit call from the mean of at least two separate experiments; settings: 10 µM
[3] = target: 5-HT7b receptor (human, UniProt P34969); set-up: hit call from the mean of at least two separate experiments; settings: 10 µM
Sequence of 5-HT7b receptor (P34969 whole entry, looked up): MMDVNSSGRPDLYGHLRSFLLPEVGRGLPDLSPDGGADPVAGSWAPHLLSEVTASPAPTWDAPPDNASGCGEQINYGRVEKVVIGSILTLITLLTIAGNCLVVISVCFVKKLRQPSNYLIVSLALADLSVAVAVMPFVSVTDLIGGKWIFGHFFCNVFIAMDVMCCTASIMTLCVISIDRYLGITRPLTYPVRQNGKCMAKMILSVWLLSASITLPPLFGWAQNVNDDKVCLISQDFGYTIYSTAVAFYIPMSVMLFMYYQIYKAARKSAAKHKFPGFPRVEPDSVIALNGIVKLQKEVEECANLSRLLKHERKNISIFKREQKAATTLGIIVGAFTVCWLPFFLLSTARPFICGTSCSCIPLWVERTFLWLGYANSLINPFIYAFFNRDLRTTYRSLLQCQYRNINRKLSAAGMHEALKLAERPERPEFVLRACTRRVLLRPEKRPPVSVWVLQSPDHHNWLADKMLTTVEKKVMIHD

Sequence of 5-HT6 receptor (P50406 whole entry, looked up): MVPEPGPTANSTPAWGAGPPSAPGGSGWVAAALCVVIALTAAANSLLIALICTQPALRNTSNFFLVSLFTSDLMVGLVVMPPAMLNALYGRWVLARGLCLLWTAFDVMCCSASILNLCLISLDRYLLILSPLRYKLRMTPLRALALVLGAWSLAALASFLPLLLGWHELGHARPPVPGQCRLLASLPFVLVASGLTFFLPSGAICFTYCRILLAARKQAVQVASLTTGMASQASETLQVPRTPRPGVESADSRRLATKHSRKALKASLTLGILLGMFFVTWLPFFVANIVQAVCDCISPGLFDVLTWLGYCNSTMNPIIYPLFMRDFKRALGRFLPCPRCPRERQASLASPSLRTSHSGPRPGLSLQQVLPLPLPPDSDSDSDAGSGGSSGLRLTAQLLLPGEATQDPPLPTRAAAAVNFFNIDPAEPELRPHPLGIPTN
Sequence of Factor Xa (P00743 41-180 limits assumed): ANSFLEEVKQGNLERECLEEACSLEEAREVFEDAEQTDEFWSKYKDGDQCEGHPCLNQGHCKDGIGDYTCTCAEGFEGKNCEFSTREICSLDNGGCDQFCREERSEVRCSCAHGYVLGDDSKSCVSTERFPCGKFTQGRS
Sequence of Factor Xa (P00743 234-492 limits assumed): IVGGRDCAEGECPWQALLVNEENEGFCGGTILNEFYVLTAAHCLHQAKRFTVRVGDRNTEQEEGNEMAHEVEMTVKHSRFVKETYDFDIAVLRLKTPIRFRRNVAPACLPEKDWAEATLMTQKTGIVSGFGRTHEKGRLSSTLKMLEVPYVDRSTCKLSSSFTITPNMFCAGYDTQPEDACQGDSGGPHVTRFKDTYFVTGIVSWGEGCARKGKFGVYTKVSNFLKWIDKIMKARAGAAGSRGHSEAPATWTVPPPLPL

SMILES	Factor Xa [1]	5-HT6 [2]	5-HT7 [3]
c1ccc2sc(N3CCNCC3)nc2c1	0	0	0
O=C(O)c1cccc(Nc2ncccn2)c1	0	1 (active)	0
C1=C[C@H]2O[C@@H]1c1ccccc12	0	0	0
CCn1cnc2ccccc21	0	0	0
CS(=O)(=O)Nc1ccc(C(=O)O)cc1	0	0	0
O=C1CCC(=O)N(c2ccccc2)N1	0	0	0
Nc1nnc(-c2cccs2)[nH]1	0	1 (active)	0
N[C@H]1c2ccccc2C[C@H]1CO	0	0	0
O=C1NC(=O)/C(=C\c2cccs2)N1	1 (active)	0	0
Cc1ccc(-c2ccc(O)cc2)cc1	0	0	0
Cc1cnc(C(F)(F)F)cn1	0	0	0
Clc1ccc2nnnn2n1	0	0	0
O=C(O)C1CCCN(C(=O)N2CCCC2)C1 (stereo not drawn)	0	0	0
O=C1CC(CSc2ccc(Cl)cc2)=NN1	0	0	0
O=c1ccc2c([nH]1)CCCC2	0	0	0
Oc1ccc(-n2cncn2)cc1	0	0	0
Oc1ccc(C2CCNCC2)cc1	0	0	0
O=C(O)CC1CCC(=O)N1 (stereo not drawn)	0	0	0
N#Cc1ccc(C(=O)N2CCOCC2)cc1	0	0	0
Nc1ccc(SC(F)F)cc1	0	0	0
CCCN1C(=O)CC(=O)NC1=S	0	0	0
N#CCCN1CCc2ccccc21	0	0	0

SMILES	Factor Xa [1]	5-HT6 [2]	5-HT7 [3]
Cc1nccn1Cc1cccc(C#N)c1	0	0	0
CN(C)c1cc(CN)ccn1	0	0	0
Cn1c(N)nc2ccccc21	1 (active)	0	0
CCN(CC)c1cccc(C)c1	0	0	0
CS(=O)(=O)c1ccc(N2CCNCC2)cc1	0	0	0
COc1ccccc1N1CCNCC1	0	1 (active)	1 (active)
CS(=O)(=O)c1ccc(OC(F)(F)F)cc1	0	0	0
CC(=O)c1ccc2c(c1)CCCN2	0	0	0
Cc1cc(N)no1	0	0	0
O=C(c1ccncc1)N1CCNCC1	0	0	0
c1cnc2c(c1)NCCC2	0	0	0
Brc1ccc(-c2ccon2)cc1	0	0	0
O=C1CCN(c2ccncc2)CC1	0	0	0
NC(c1ccccc1)c1ccccc1	0	0	0
c1ccc2c(N3CCNCC3)ccnc2c1	0	1 (active)	0
COc1ccc(CN2CCNCC2)cc1F	0	0	0
NC1CCc2ccccc21 (stereo not drawn)	0	0	0
N#CC1CCS(=O)(=O)C1 (stereo not drawn)	0	0	0
CC1C(=O)NC(=O)N1c1ccc(Cl)cc1 (stereo not drawn)	0	0	0
Cc1ccc(C)n1Cc1ccccc1Cl	0	0	0
COc1ccc(C2=CCNCC2)cc1	0	0	0
O=C(O)c1ccc(CN2CCOCC2)cc1	0	0	0
